In PubChem BioAssay (EPA / NIEHS):
“And” between values parts separate entries of the source, which are not always exact repeats. Equal values may be shown once. Records with an inconclusive call do not appear. The source holds several records for some structures; these can differ, active in one and inactive in another. The source made the active and inactive calls. The calls were made as follows, unless noted: active = hit-call score of the fitted dose curve at least 0.9, where 1 is the maximum; inconclusive = response in the unintended direction; inactive = score below 0.9.

Experiments:
[1] = biological target: mouse Estrogen Receptor alpha (Era), Esr1 (gene 13982) (UniProt P19785); experiment: NVS_NR_mERa: NovaScreen (NVS) Nuclear Receptor Binding Assay for mouse Estrogen Receptor alpha (Era) (AID 2283378);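 also: hit means loss of bound radioligand signal relative to DMSO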
mouse Estrogen Receptor alpha (Era), Esr1 (gene 13982), sequence (P19785 whole entry, looked up): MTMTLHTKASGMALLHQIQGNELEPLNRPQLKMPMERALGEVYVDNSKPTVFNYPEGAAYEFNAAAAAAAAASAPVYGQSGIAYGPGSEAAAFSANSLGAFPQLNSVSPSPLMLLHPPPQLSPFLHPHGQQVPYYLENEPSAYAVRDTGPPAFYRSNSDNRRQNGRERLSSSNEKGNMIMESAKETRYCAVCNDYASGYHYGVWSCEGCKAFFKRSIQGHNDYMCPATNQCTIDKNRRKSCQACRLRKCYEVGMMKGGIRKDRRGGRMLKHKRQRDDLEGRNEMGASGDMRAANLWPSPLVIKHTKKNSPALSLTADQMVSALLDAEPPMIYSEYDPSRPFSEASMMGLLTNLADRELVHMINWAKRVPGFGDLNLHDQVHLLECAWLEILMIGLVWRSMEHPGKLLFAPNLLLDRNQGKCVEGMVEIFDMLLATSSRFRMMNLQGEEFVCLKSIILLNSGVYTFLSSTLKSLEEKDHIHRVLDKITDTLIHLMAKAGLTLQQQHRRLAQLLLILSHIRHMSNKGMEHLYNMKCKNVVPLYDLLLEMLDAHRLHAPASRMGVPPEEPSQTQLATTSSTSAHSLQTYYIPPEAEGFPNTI
Procedure, shortened: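 Filter radiodetection of radioligand displacement from extracted receptor protein, measured 18 h post-dose. Single 25 uM concentration in duplicate initially, with concentration-series follow-up. Binding loss fitted relative to DMSO.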

[2] = biological target: Estrogen receptor (Homo sapiens) (UniProt P03372); experiment: OT_ERa_GFPERaERE_0480: Odyssey Thera (OT) 8-hour HeLa Transcription Induction Assay for Estrogen Receptor (AID 2283381; active = hit-call score of the fitted dose curve at least 0.9, where 1 is the maximum; inactive = score below 0.9)
Estrogen receptor (Homo sapiens), sequence (P03372 whole entry, looked up): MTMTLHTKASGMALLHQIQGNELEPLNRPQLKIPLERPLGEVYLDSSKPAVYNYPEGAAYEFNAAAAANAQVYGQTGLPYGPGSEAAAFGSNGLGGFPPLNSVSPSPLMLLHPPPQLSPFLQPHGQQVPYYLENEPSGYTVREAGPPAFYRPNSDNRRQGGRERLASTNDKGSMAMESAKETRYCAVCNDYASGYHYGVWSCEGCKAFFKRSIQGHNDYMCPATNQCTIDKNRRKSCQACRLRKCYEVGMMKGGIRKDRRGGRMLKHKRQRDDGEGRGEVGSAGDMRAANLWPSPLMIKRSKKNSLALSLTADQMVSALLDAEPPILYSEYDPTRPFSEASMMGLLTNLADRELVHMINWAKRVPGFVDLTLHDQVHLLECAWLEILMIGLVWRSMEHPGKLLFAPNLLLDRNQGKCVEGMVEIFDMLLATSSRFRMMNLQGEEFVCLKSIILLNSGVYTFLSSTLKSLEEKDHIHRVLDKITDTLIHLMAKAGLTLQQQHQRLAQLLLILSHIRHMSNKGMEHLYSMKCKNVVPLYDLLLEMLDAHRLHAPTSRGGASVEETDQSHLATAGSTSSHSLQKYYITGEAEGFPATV
Procedure, shortened: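 An 8 h HeLa transcription-induction format with a GFP reporter under ERE control, read by fluorescence microscopy; single endpoint fitted positively with DMSO as baseline.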

[3] = biological target: Estrogen receptor (Homo sapiens) (UniProt P03372); experiment: OT_ERa_GFPERaERE_0120: Odyssey Thera (OT) 2-hour HeLa Transcription Induction Assay for Estrogen Receptor (AID 2283382)
Procedure, shortened: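 Two-hour compound treatment of HeLa cells preceded microscopy imaging of an inducible fluorescent reporter. Image-based quantification gave one endpoint, analysed for signal increase relative to DMSO controls.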

[4] = biological target: Retinoic acid receptor RXR-alpha (Homo sapiens) (UniProt P19793); experiment: OT_NURR1_NURR1RXRa_0480: Odyssey Thera (OT) 8-hour HEK293T Protein Complementation Assay for Nurr1/retinoid X receptor (RXR) (AID 2283385)
Retinoic acid receptor RXR-alpha (Homo sapiens), sequence (P19793 whole entry, looked up, the tested form may be a part): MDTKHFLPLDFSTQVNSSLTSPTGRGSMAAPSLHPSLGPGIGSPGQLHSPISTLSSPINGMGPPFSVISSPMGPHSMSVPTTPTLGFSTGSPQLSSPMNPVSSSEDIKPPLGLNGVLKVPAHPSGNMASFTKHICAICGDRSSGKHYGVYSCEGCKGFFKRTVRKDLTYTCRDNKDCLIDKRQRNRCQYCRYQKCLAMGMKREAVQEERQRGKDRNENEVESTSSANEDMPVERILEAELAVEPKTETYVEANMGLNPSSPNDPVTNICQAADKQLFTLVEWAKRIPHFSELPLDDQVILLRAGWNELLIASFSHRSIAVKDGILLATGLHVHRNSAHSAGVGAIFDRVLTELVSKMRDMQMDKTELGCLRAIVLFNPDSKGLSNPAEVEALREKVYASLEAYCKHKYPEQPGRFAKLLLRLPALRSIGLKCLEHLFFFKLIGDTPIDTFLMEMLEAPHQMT
Procedure, shortened: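 Gain in fluorescent complementation signal over DMSO, measured 8 hours after chemical dosing of human kidney HEK293T cells, indicated enhanced Nurr1–RXRα association.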

[5] = biological target: Retinoic acid receptor RXR-alpha (Homo sapiens) (UniProt P19793); experiment: OT_NURR1_NURR1RXRa_1440: Odyssey Thera (OT) 24-hour HEK293T Protein Complementation Assay for Nurr1/retinoid X receptor (RXR) (AID 2283386)
Procedure, shortened: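 Cell-based binding reporter: HEK293T cells, 24 h exposure, fluorescence-detected fragment complementation, DMSO as baseline.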

[6] = biological target: human Norepinephrine Transporter (NET), SLC6A2 (gene 6530) (UniProt P23975); experiment: NVS_TR_hNET: NovaScreen (NVS) Transporter Assay for human Norepinephrine Transporter (NET) (AID 2283377);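 also: cell-free membrane protein extracted from CHO cells expressing human NET; displacement of radioligand from human NET seen as loss of scintillation signal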
human Norepinephrine Transporter (NET), SLC6A2 (gene 6530), sequence (P23975 whole entry, looked up): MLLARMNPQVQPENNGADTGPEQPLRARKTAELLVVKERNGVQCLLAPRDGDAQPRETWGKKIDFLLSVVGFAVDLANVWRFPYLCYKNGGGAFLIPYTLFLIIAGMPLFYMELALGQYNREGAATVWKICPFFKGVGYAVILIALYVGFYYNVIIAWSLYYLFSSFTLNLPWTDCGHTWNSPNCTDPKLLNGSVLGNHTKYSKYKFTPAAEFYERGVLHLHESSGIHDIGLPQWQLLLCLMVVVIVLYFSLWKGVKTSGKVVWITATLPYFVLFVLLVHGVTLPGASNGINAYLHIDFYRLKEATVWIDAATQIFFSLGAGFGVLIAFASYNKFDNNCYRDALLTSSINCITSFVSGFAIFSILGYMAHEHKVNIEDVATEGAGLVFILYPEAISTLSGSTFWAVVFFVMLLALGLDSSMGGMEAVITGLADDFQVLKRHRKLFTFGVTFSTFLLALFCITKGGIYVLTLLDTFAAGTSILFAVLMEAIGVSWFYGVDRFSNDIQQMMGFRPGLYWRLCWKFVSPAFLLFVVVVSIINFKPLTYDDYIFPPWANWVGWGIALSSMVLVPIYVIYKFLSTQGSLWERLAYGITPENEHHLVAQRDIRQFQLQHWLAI
Procedure, shortened: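 In this cell-free binding screen, chemicals at 25 uM (duplicate) compete with a radioligand for CHO-derived human NET over 1 hour, with filter-based radiodetection.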

[7] = biological target: Estrogen receptor beta (Homo sapiens) (UniProt Q92731); experiment: OT_ER_ERbERb_1440: Odyssey Thera (OT) 24-hour HEK293T Protein-Complementation Assay for Estrogen Receptor-beta/-beta Homodimer (AID 2283380);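 also: fluorescence gain from ER beta LBD homodimer complementation read by laser scanning cytometry; scored as signal increase over DMSO baseline for both agonists and antagonists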
Estrogen receptor beta (Homo sapiens), sequence (Q92731 whole entry, looked up, the tested form may be a part): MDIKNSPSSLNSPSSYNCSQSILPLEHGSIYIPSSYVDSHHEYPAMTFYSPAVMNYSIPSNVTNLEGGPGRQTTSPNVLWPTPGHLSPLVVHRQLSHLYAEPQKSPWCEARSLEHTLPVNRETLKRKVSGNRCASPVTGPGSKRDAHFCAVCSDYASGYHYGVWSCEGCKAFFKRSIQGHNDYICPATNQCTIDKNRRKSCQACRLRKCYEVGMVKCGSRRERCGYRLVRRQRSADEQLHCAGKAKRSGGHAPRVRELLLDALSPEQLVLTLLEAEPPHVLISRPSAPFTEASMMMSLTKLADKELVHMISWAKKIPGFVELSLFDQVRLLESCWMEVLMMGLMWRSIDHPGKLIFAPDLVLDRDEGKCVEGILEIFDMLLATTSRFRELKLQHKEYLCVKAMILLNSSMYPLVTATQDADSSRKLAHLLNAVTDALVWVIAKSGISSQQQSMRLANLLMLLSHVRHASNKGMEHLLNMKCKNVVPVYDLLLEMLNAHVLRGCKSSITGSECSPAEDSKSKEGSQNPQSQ
Procedure, shortened: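 HEK293T cells stably expressing human ER-beta LBD (aa 310-547) PCA homodimer pair, dosed 24 h; formaldehyde-fixed, Draq5-stained. Readout: increase in nuclear (agonist) or nuclear plus cytoplasmic (antagonist) fluorescence intensity versus DMSO, gain-of-signal fitting.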

[8] = biological target: Bile acid receptor (Homo sapiens) (UniProt Q96RI1); experiment: OT_FXR_FXRSRC1_0480: Odyssey Thera (OT) 8-hour HEK293T Protein-Complementation Assay for Farnesoid X receptor/SRC-1 Co-activator (AID 2283383)
Bile acid receptor (Homo sapiens), sequence (Q96RI1 whole entry, looked up): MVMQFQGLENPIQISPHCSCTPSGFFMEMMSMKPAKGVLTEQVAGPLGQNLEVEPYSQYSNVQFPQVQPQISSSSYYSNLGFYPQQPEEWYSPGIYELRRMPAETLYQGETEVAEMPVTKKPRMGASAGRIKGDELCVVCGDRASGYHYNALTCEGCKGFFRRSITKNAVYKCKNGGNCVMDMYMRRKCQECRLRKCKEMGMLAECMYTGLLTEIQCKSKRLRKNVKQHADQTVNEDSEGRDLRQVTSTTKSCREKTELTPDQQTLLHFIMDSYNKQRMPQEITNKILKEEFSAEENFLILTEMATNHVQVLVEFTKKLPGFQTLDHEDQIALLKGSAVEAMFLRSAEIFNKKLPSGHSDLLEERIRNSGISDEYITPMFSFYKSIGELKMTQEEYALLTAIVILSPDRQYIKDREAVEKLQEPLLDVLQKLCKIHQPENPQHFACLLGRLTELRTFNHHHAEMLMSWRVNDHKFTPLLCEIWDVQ
Procedure, shortened: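 Readings were taken 8 h after dosing HEK293T cells in a split-reporter complementation format pairing FXR with SRC-1. Increased fluorescence relative to DMSO-treated wells defined activity.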

[9] = biological target: Bile acid receptor (Homo sapiens) (UniProt Q96RI1); experiment: OT_FXR_FXRSRC1_1440: Odyssey Thera (OT) 24-hour HEK293T Protein-Complementation Assay for Farnesoid X receptor/SRC-1 Co-activator (AID 2283384)
Procedure, shortened: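 Single endpoint, analysed for increased fluorescence against DMSO controls. HEK293T cells carrying FXR and SRC-1 linked to complementary reporter halves were exposed to chemicals for 24 h before reading.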

[10] = biological target: Agonist Androgen Response Element (ARE), AR (gene 367) (UniProt P10275); experiment: OT_AR_ARELUC_AG_1440: Odyssey Thera (OT) 24-hour CHO-K1 Luciferase Assay for Agonist Androgen Response Element (ARE) (AID 2283379)
Agonist Androgen Response Element (ARE), AR (gene 367), sequence (P10275 whole entry, looked up): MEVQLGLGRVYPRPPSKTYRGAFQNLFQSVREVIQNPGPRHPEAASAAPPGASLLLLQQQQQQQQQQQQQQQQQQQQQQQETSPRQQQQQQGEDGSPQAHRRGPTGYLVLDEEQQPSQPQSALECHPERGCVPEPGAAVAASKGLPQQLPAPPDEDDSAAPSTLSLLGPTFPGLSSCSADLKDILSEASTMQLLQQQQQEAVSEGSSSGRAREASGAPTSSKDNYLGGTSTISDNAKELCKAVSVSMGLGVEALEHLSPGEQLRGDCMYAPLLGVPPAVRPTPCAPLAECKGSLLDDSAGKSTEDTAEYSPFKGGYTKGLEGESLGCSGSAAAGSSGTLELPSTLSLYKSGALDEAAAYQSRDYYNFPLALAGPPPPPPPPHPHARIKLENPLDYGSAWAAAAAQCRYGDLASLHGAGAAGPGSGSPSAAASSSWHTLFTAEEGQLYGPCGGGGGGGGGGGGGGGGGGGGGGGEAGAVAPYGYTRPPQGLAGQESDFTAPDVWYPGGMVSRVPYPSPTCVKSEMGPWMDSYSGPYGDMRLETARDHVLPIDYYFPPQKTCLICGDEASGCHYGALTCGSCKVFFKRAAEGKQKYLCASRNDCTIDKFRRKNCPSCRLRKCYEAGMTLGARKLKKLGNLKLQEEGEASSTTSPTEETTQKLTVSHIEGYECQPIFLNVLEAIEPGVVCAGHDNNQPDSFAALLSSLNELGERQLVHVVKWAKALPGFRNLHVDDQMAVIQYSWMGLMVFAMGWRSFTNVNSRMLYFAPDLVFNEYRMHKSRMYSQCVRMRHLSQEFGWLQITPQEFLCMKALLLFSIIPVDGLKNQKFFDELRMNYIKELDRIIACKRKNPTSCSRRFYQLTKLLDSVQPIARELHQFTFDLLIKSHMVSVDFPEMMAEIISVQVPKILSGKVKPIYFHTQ
Procedure, shortened: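 Luminescence increase above DMSO, read after a 24 h compound treatment of CHO-K1 cells expressing an androgen response element luciferase reporter, gives the single primary endpoint; concentration-response fitting used the positive direction.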

Measured: AC50

CCOCCOC(C)=O
inactive: [1] | [2] | [3] | [4]

CCCCCCOC(=O)c1ccccc1C(=O)OCCCCCC
inactive: [1] | [2] | [3] | [4] | [5]

Oc1ccc(C(c2ccc(O)cc2)(C(F)(F)F)C(F)(F)F)cc1
active: [6] 16.1 µM
inactive: [4] | [5]

O=C(O)C(F)(F)C(F)(F)C(F)(F)C(F)(F)C(F)(F)C(F)(F)C(F)(F)C(F)(F)C(F)(F)F
active: [6] 25 µM
inactive: [1] | [2] | [3] | [4] | [5]

C=CC(=O)NCNC(=O)C=C
inactive: [1] | [7] | [2] | [3] | [4] | [5]

O=C(O)C(F)(F)C(F)(F)C(F)(F)C(F)(F)C(F)(F)F
inactive: [7] | [2] | [3] | [4] | [5]

N#Cc1ccc(N(CC(N)=O)CC(F)(F)F)cc1C(F)(F)F
inactive: [7] | [2] | [3] | [8]

Nn1cnnc1
inactive: [7] | [2] | [3] | [5]

CCOP(=S)(OCC)SCSC(C)(C)C
inactive: [2] | [3] | [4] | [5]

Cc1cccc([N+](=O)[O-])c1
inactive: [2] | [3]

O=C(NC(=O)c1cc(F)c(F)cc1Cl)Nc1cc(F)ccc1N1CCC(C(=O)O)CC1
inactive: [2] | [3] | [4] | [5]

CCC(C)c1cc([N+](=O)[O-])cc([N+](=O)[O-])c1O (stereo unspecified)
inactive: [7] | [2] | [3] | [9] | [4] | [5]

CCSC(=O)N(CC)C1CCCCC1
inactive: [2] | [3] | [8] | [9] | [4]

C[C@]12CCC(=O)C=C1CC[C@@H]1[C@@H]2CC[C@]2(C)C(=O)CC[C@@H]12
active: [8] 26.8 µM and 19.3 µM and 27.1 µM | [9] 28.7 µM and 30.7 µM
inactive: [7] | [2] | [3] | [9] | [4] | [5]

Cc1ccccc1[N+](=O)[O-]
inactive: [7] | [2] | [3] | [4] | [5]

Sc1ccccc1
inactive: [2] | [3]

C1CC2OC2CC1C1CO1 (stereo unspecified)
not listed: [1] | [6] | [10]
inactive: all other assays above

O=S(=O)(O)C(F)(F)C(F)(F)C(F)(F)C(F)(F)F
inactive: [7] | [2] | [3] | [4] | [5]

Cc1ccccc1O
inactive: [7] | [2] | [3] | [4] | [5]

ClC1=C(Cl)[C@]2(Cl)[C@@H]3[C@@H]4C[C@@H]([C@H]5O[C@@H]45)[C@@H]3[C@@]1(Cl)C2(Cl)Cl
inactive: [2] | [3] | [5]
active: [4] 77.7 µM and 81.5 µM

C=CC(N)=O
inactive: [2] | [3] | [4] | [5]

OCC(O)CO
not listed: [1] | [6] | [10]
inactive: all other assays above

ClC1=C(Cl)[C@]2(Cl)[C@@H]3[C@@H](Cl)[C@H]4O[C@H]4[C@@H]3C1(Cl)C2(Cl)Cl
active: [7] 14.4 µM | [4] 79.6 µM | [5] 86 µM
inactive: [2] | [3] | [4] | [5]

CO/C=C(/C(=O)OC)c1ccccc1COc1cccc(C(F)(F)F)n1
inactive: [7] | [2] | [3] | [4] | [5]
active: [8] 9.85 µM | [9] 3.27 µM | [4] 50 µM

CCNc1nc(NC(C)C)nc(SC)n1
inactive: [10] | [7] | [5]

Cc1cc2c3c(c1)C(c1ccccc1)=N[C@@H](NC(=O)c1ccncc1)C(=O)N3CC2
inactive: [7] | [2] | [3] | [4] | [5]
active: [8] 20.8 µM | [9] 32.8 µM | [4] 62 µM | [5] 33.6 µM

CN(C)CCO
inactive: [7] | [2] | [3] | [4] | [5]

Cc1cccc(C)c1N
inactive: [7] | [2] | [3] | [8] | [9] | [5]

COS(=O)(=O)OC
inactive: [2] | [3] | [4] | [5]

CN(C)c1nc(=O)n(C2CCCCC2)c(=O)n1C
not listed: [1] | [6] | [10]
inactive: all other assays above

CCC(C)(CC)c1cc(NC(=O)c2c(OC)cccc2OC)on1
inactive: [7] | [4] | [5]

Cc1ccccc1CO[C@@H]1C[C@@]2(C(C)C)CC[C@]1(C)O2
active: [4] 81.2 µM
inactive: [10] | [5]

Clc1ccc(Cl)cc1
inactive: [7] | [2] | [3] | [4]

COc1ccc(O)c(C(C)(C)C)c1
active: [7] 57.3 µM
not listed: [1] | [6] | [10]
inactive: all other assays above

c1cc2ccc3cccc4ccc(c1)c2c34
not listed: [1] | [6] | [7]
inactive: all other assays above

O=S(=O)(O)C(F)(F)C(F)(F)C(F)(F)C(F)(F)C(F)(F)C(F)(F)F
inactive: [2] | [3] | [9] | [4] | [5]

CC1=C2C[C@H]3[C@@H](CC=C4C[C@@H](O)CC[C@@]43C)[C@@H]2CC[C@]12O[C@@H]1C[C@H](C)CN[C@H]1[C@H]2C
not listed: [1] | [6] | [7]
inactive: all other assays above

Clc1ccc(C(Cl)(Cl)Cl)cc1
inactive: [2] | [3] | [8] | [9] | [4] | [5]
